# AmpC inh detg = qHTS Inhibitors of AmpC Beta-Lactamase (assay with detergent); P00811; AmpC hydrolysis of nitrocefin, absorbance 480 nm, 0.01% Triton; Potency, µM (highest dose often 114 µM), without a hit: at the highest dose activity change, negative = inhibition, hits mostly inhibitors; 370,000 compounds, 0.041% hits; AID 485294, 2010;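 further: 0% = no-compound wells and -100% = no-enzyme wells; nearly all actives have a fitted effect of over 25% in size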
# Target sequence (P00811 whole entry, looked up): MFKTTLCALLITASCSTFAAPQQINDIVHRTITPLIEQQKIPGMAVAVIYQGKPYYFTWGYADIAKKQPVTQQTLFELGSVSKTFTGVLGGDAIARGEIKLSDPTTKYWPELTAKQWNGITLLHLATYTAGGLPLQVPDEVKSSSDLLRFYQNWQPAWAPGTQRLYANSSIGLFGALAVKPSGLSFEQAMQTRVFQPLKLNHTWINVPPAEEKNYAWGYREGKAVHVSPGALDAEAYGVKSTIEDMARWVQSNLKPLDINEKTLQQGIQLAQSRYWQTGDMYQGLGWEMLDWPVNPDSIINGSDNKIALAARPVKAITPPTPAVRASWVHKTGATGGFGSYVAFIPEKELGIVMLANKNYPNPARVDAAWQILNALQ
#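 AmpC (5.3 nM in the dispensed reagent) in 20 mM phosphate pH 7.0 with 0.01% (detergent screen) or 0.0001% Triton X-100 was preincubated with compounds for 15 min at room temperature. Nitrocefin was then added from an 800 uM solution, and hydrolysis was followed at 480 nm.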
# AmpC inh no detg = qHTS Inhibitors of AmpC Beta-Lactamase (assay without detergent). P00811. AmpC nitrocefin hydrolysis, absorbance 480 nm, 0.0001% Triton. Potency, µM (top dose mostly 57.1 µM), for inactives: top-dose activity change, negative = inhibition, most hits filed as inhibitors. 330,000 compounds, 0.52% hits;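 further: plate controls were no compound for no effect and no enzyme for full effect; nearly all actives have a fitted effect of over 20% in size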
#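 AmpC (5.3 nM in the dispensed reagent) in 20 mM phosphate pH 7.0 with 0.01% (detergent screen) or 0.0001% Triton X-100 was preincubated with compounds for 15 min at room temperature. Nitrocefin was then added from an 800 uM solution, and hydrolysis was followed at 480 nm.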
# Sm TGR block = qHTS Assay for the Inhibitors of Schistosoma Mansoni Peroxiredoxins. purified TGR, DTNB reduction, TNB absorbance 405 nm. Potency, µM (highest dose often 114 µM), for inactives: at the highest dose activity change, negative = inhibition, hits mostly inhibitors. 360,000 compounds, 3% hits. AID 485364, 2010; further: nearly all actives have a fitted effect of over 60% in size
#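 TGR 20 nM + NADPH 100 uM (dispensed conc.), cpd preinc 15 min RT; start with NADPH (500 uM addition) then DTNB (15 mM addition). Kinetic TNB absorbance, 405 nm filter. Four-parameter Hill fit across titration.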
# * = called active by the depositor; ? = inconclusive; / = not tested or not shown; [ ] = another dose, or the depositor's remark. In the library only some 3.3% were active in any assay of this set; here they are far more common. The call rests on the fitted dose curve; in most records, active means well fitted curve in the direction sought with a large enough effect; inconclusive means small, poorly fitted or top-dose-only effect, or another doubt; inactive means no such curve, though single readings can be large; an effect the other way counts as inactive or inconclusive. Unless noted, on the % scale 0 is the no-effect control and ±100 the full control effect; potency means the concentration at half of the fitted maximal effect.
SMILES,AmpC inh detg,AmpC inh no detg,Sm TGR block
CCOC(=O)C(NC(=O)CC)(Nc1ccccc1)C(F)(F)F (stereo not drawn),-12.2%,2.9%,-0.9%
CCOC(=O)c1c(S(=O)(=O)N2CCN(c3ccccc3OC)CC2)c(C)n(C)c1C,-3.7%,/,-4.3%
CCOc1ccccc1NC(=O)CSc1nnc(CC)c(CC)n1,3.1%,/,4.3%
CCCCSCCCNC(=O)CN1C(=O)COc2ccc(S(=O)(=O)N3CCCC3)cc21,10.1%,/,4.1%
Cn1c(N)c(C#N)c2c(c1=S)CSC(C)(C)C2,-13.3%,-9.6%,12.6µM*
Cc1sc(/C=C2\C(=O)ON=C2c2ccccc2)cc1Br,-9.6%,-20.9%,-7.6%
O=C(/C=C/c1c(Cl)cccc1Cl)NCc1ccco1,-15.3%,-17.0%,-7.8%
O=C(CSc1nc2nc(-c3cccs3)cc(C(F)(F)F)c2c(=O)[nH]1)Nc1c(F)c(F)c(F)c(F)c1F,-5.2%,-30.8%,5.7%
Cc1ccc(-c2c(C(=O)NCCc3ccccc3)oc(=O)c3ccccc23)cc1,7.2%,/,2.1%
COc1cc(/C=N/NC(=O)c2cccnc2)cc(Br)c1O,-0.1%,-12.8%,-15.4%
CN(C)c1ccc(C2C=C(c3ccc(Cl)cc3OC(F)F)Nc3ncnn32)cc1 (stereo not drawn),2.3%,-24.5%,22.4µM*
COC(=O)C1=C(C)N(Cc2ccco2)C(=O)C1,-1.2%,12.0%,17.8µM*
Cc1ccc(/C=N/NC(=O)NC2CCCCC2)o1,-0.7%,-12.4%[11.4 µM],-9.2%
C=CCN1C(=O)NC(=O)/C(=C/C=C/c2ccccc2)C1=O,5.0%,-27.9%,10µM*
CC(=O)N1CCc2cc(Br)cc(S(=O)(=O)NCCc3cccc(C)c3)c21,3.8%,/,-8.7%
Cc1ccc(N2C(N)=C(C#N)C(c3cccnc3)C3=C2CC(C)(C)CC3=O)cc1 (stereo not drawn),-1.8%,13.7%,39.8µM*
COc1ccc(C(c2c(O)nc(SC)n(C)c2=O)c2c(O)nc(SC)n(C)c2=O)cc1O,7.4%,-31.5%,12.6µM*
COc1ccc(OC)c(/C=C(/C#N)c2nc(-c3ccc(-c4ccccc4)cc3)cs2)c1,11.4%,/,2.1%
Cc1ccc(NC(=O)CSc2nn(-c3ccc(Cl)cc3)c(=S)s2)cc1S(=O)(=O)N(C)C,11.3%,-53.5%,-4.6%
COc1ccc(OC)c(NC(=O)c2nnn(Cc3ccc(Br)cc3F)c2N)c1,?,0.794µM*,-2.4%
O=C(CCCSc1ccccc1)Nc1nc(-c2ccccn2)cs1,-5.1%,-42.9%,-5.7%
O=C1C=CC(O)(c2cc(=O)c3c(O)cc(O)cc3o2)C=C1,?,-19.1%,35.5µM*
CCN(C(=O)COC(=O)CNC(=O)c1ccccc1C)C1=CCCCC1,-9.0%,16.5%,-6.0%
CN1CCN(c2ccc(/C=C3\C(=O)NC(=S)N(c4cccc(Br)c4)C3=O)o2)CC1,?,-29.8%,-5.2%
Cc1cc(NC(=O)COc2ccc3ccccc3c2)no1,?,-53.0%,-1.6%
SMILES,AmpC inh detg,AmpC inh no detg,Sm TGR block
C=CCn1c(SCC(=O)NC(=O)NCc2ccco2)nc2sc(CC)cc2c1=O,-10.6%,-21.0%,-27.5%
COC(=O)C1=C(C)N(C)C(=O)NC1c1c(OC)ccc2ccccc12 (stereo not drawn),-8.0%,2.5%,-2.2%
CC(=O)Nc1c(C(=O)Nc2ccccc2F)oc2ccccc12,4.0%,/,4.4%
O=C(/C=C/c1ccco1)NCC1CCCO1 (stereo not drawn),-13.9%,-2.6%,5.01µM*
CCOc1ccc(S(=O)(=O)Nc2cc(Sc3ncn[nH]3)c3oc(=O)sc3c2)cc1,-6.6%,5.62µM*,-14.9%
CCCCOc1ccccc1NC(=O)CC1Sc2ccccc2NC1=O (stereo not drawn),5.4%,/,-0.2%
Cc1ccc(-n2c(C)cc(/C=C3/C(=O)NC(=O)N(C)C3=O)c2C)cc1,3.3%,-22.6%,-34.1%
Cc1ccc(C(=O)NNC(=O)CCCN2C(=O)/C(=C/c3ccccc3Cl)SC2=S)cc1,0.6%,31.6µM*,-23.1%
COc1ccc2c(c1)c1c(c(=O)n(-c3ccc(F)c(Cl)c3)c(=O)n1Cc1ccccc1F)n2C,-0.6%,/,0.4%
COC(=O)C(CC(=O)c1ccc(Br)cc1)n1ccnc1 (stereo not drawn),-1.8%,-25.5%,0.282µM*
O=C(NNC1CC(=O)N(c2ccccc2)C1=O)c1cccnc1 (stereo not drawn),-7.4%,-11.3%,0.8%
COc1cc(C2C(C(=O)Nc3ccc(C)cc3C)=C(C)Nc3nc4ccccc4n32)cc(OC)c1OC (stereo not drawn),20.6%,/,-0.6%
O=C(Cc1ncc(C(F)(F)F)cc1Cl)NC1CC1,?,-11.8%,-12.4%
COCc1ccc([C@@H]2C[C@H]3CN(Cc4ccccc4C)C(=O)[C@]34CCCN24)o1,3.6%,61.4%,-35.5%
C#CCOc1c(/C=C\c2nc(O)c([N+](=O)[O-])c(=O)[nH]2)cc(Br)cc1OC,-11.5%,-38.6%,35.5µM*
COc1ccccc1-n1nc(-c2ccccc2)c2cnc3c(F)cc(F)cc3c21,-9.7%,/,-4.6%
C=CCNc1ncnc2c1[nH]c1ccc(C)cc12,?,12.6µM*,-9.8%
COc1ccc2c(C(=O)CN3CCSCC3)c[nH]c2c1,11.5%,-4.9%,-22.9%
O=C(N/N=C/c1c(Cl)cccc1Cl)c1cccc(F)c1,0.7%,-19.0%,35.5µM*
Cc1cc2cc(CN(Cc3ccc4c(c3)OCO4)Cc3nnnn3C3CCCC3)c(=O)[nH]c2cc1C,?,-7.9%,3.4%
Cc1ccc(NC(=O)CSc2nc(O)cc(=O)n2-c2ccc(C)cc2)cc1,10.7%,12.6µM*,4.0%
Cc1cc(C)c(NC(=O)CSc2nncn3c2cc2oc(C)cc23)c(C)c1,-3.7%,/,-10.6%
O=C(C[n+]1cc(Br)cc(Br)c1)c1ccc(-c2ccccc2)cc1,-1.9%,-36.8%,0.3%
CC(/C=C/c1ccco1)=N\NC(=O)c1cccnc1,-1.6%,30.4%,35.5µM*
NC(=O)c1ccsc1NC(=O)c1ccc2c(c1)CCCC2,-12.3%,-25.1%,-8.4%
SMILES,AmpC inh detg,AmpC inh no detg,Sm TGR block
Cc1ccc(CNC(=O)C2CC(c3cc(C(F)(F)F)cc(C(F)(F)F)c3)=NO2)o1 (stereo not drawn),-0.6%,82.7%,17.8µM*
COc1ccc(-n2c(=O)c3c4c(sc3n(Cc3cc(=O)n5c(C)cccc5n3)c2=O)CCC4)c(OC)c1,11.9%,/,4.3%
CC1=C(C(=O)Nc2ccccc2)C(c2cccnc2)n2nc(SCc3ccccc3Cl)nc2N1 (stereo not drawn),2.4%,/,3.5%
CC(Nc1ccc(-c2nc(-c3ccccn3)no2)cc1[N+](=O)[O-])c1ccccc1 (stereo not drawn),-0.3%,/,-10.9%
COc1ccccc1C1=NOC(C)(c2nnc(Cc3ccccc3)o2)C1 (stereo not drawn),?,-6.1%,1.0%
Cc1ccc2[nH]c3c(NCCN4CCOCC4)ncnc3c2c1,-0.2%,-23.1%,-17.5%

# Source: PubChem BioAssay
